Records with an inconclusive call do not appear. Activity calls are given as the source filed them. Calls follow the shape of the dose curve; as a rule, active = well fitted cell-killing curve with a large enough effect; inconclusive = small, poorly fitted or top-dose-only effect, or effect the other way; inactive = flat fitted curve, though single readings scatter.
Experiments:
Assay in all cases: Primary qHTS to identify gynecologic anti-cancer compounds using libraries of approved drugs and bioactive compounds (AID 1345084); also: nearly all actives have a fitted effect of over 55% in size
[1] = system: C33A; conditions: Gynecologic cancer cell panel viability, ATPlite luminescence, 48 h; series mostly up to 57.5 µM
Summary of the method: (§1)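 In this quantitative HTS, cell killing is estimated from loss of ATP-dependent luciferase light. Cells see five compound concentrations over a 48 h exposure.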

[2] = system: CAOV3; conditions: Gynecologic cancer cell panel viability, ATPlite luminescence, 48 h; series mostly up to 57.5 µM
Summary of the method: as §1

[3] = system: CASKI; conditions: Gynecologic cancer cell panel viability, ATPlite luminescence, 48 h; series mostly up to 57.5 µM
Summary of the method: as §1

[4] = system: Es-2; conditions: Gynecologic cancer cell panel viability, ATPlite luminescence, 48 h; series mostly up to 57.5 µM
Summary of the method: as §1

[5] = system: HeLa; conditions: Gynecologic cancer cell panel viability, ATPlite luminescence, 48 h; series mostly up to 57.5 µM
Summary of the method: as §1

[6] = system: Hek293T; conditions: Gynecologic cancer cell panel viability, ATPlite luminescence, 48 h, control line for the selectivity index; series mostly up to 57.5 µM
Summary of the method: as §1

[7] = system: JEG-3; conditions: Gynecologic cancer cell panel viability, ATPlite luminescence, 48 h; series mostly up to 57.5 µM
Summary of the method: as §1

[8] = system: OV90; conditions: Gynecologic cancer cell panel viability, ATPlite luminescence, 48 h; series mostly up to 57.5 µM
Summary of the method: as §1

[9] = system: PA-1; conditions: Gynecologic cancer cell panel viability, ATPlite luminescence, 48 h; series mostly up to 57.5 µM
Summary of the method: as §1

[10] = system: SKOV3; conditions: Gynecologic cancer cell panel viability, ATPlite luminescence, 48 h; series mostly up to 57.5 µM
Summary of the method: as §1

[11] = system: Tov-21-G; conditions: Gynecologic cancer cell panel viability, ATPlite luminescence, 48 h; series mostly up to 57.5 µM
Summary of the method: as §1

[12] = system: Tov112D; conditions: Gynecologic cancer cell panel viability, ATPlite luminescence, 48 h; series mostly up to 57.5 µM
Summary of the method: as §1

Measured: Potency

C=CCc1ccc(OC(C)Cc2ccc(OC)c(OC)c2)c(OC)c1 (centres undefined)
inactive: all assays above

CCCCOc1ccc(S(=O)(=O)n2c(C)nc3ccccc32)cc1
inactive: all assays above

CC(C)(C)NC(=O)[C@H]1CC[C@H]2[C@@H]3CC[C@H]4NC(=O)CC[C@]4(C)[C@H]3CC[C@]12C
inactive: all assays above

CCC(C)CNCC(=O)N1CCC2SC=CC2C1COc1cccc(C)c1 (centres undefined)
inactive: all assays above

CC(=O)O[C@@H]1CC2C(C)(C)C(=O)C=C[C@]2(C)C2CC[C@@]3(C)[C@H](c4ccoc4)OC(=O)[C@H]4O[C@]43[C@@]21C (some centres undefined)
inactive: all assays above

Cc1cc(C)c(S(=O)(=O)n2cc(C)cc2C)c(C)c1
inactive: all assays above

COc1ccc(Sc2ccc(NC(=O)c3ccccc3Cl)cc2C#N)cc1
inactive: all assays above

CC1(C)OC[C@H](NC(=O)Nc2ccc(Br)cc2Br)[C@H](c2ccccc2)O1
inactive: all assays above

COCCCNC(=O)c1ccc(Cn2c(=O)c3ccccc3n(Cc3ccc(C(C)C)cc3)c2=O)cc1
inactive: all assays above

N#Cc1ccc(COC[C@H]2O[C@@H](n3c(NCc4ccc(Cl)c(Cl)c4)nc4c(N)ncnc43)[C@H](O)[C@@H]2O)cc1
inactive: all assays above

C=C1/C(=C/C=C2\CCC[C@@]3(C)C2CCC3[C@H](C)/C=C/[C@@H](O)C2CC2)C[C@@H](O)C[C@@H]1O (some centres undefined)
inactive: all assays above

COc1c(C(C)C)c(O)c(O)c2c1C(OC)[C@H]1OC(=O)[C@@]23CCCC(C)(C)[C@H]13 (some centres undefined)
inactive: all assays above

COc1cc(C(=O)O)ccc1NC(=O)C1NC(CC(C)(C)C)C(C#N)(c2ccc(Cl)cc2F)C1c1cccc(Cl)c1F (centres undefined)
inactive: all assays above

Cc1cc(F)ccc1-c1nc(NCCN=C(N)NC#N)nc2c1ccc(=O)n2-c1c(F)cccc1F
inactive: all assays above

COc1ccc(NC(=O)C2C[C@H](C)CC[C@H]2C(C)C)cc1 (some centres undefined)
inactive: all assays above

O=C(Nc1cc(C(F)(F)F)ccc1N1CCCCC1)c1ccncc1
inactive: all assays above

C/C=C(\C)C(=O)OC1C=C(C)CC(OC(=O)c2ccc(O)cc2)C2C1(C)CCC2(O)C(C)C (centres undefined)
inactive: all assays above
